# PubChem BioAssay (NCATS)
# Inconclusive results are not listed. Activity calls are given as the source filed them. Unless noted, calls come from the whole dose curve; as a rule, active = well fitted curve in the direction sought with a large enough effect; inconclusive = small, poorly fitted or top-dose-only effect, or another doubt; inactive = no such curve, though single readings can be large; an effect the other way counts as inactive or inconclusive.
# Assays:
# [1] = qHTS Assay for Lipid Storage Modulators (AID 1519; calls by dose curve); details: Drosophila S3 cells, BODIPY lipid droplet/cell ratio, laser cytometry, cells loaded with oleic acid
# Summary of the method: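 Cells seeded at 5,000 per well were treated with compounds over a concentration series and loaded with oleic acid (400 uM, as added). Lipid droplet fluorescence (488 nm excitation, 500-530 nm channel) was read by laser-scanning cytometry and normalized to 20 uM Triacsin C.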
# [2] = target: DNA repair nuclease/redox regulator APEX1 (Homo sapiens) (UniProt P27695); assay: qHTS Validation Assay for Inhibitors of the Human Apurinic/apyrimidinic Endonuclease 1 (APE1) (AID 1705;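 note: TAMRA fluorescence gain over two minutes as APE1 cuts a quenched THF abasic duplex; % is set by controls: 0 for no effect and ±100 for the full control effect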)
# DNA repair nuclease/redox regulator APEX1 (Homo sapiens), sequence (P27695 whole entry, looked up): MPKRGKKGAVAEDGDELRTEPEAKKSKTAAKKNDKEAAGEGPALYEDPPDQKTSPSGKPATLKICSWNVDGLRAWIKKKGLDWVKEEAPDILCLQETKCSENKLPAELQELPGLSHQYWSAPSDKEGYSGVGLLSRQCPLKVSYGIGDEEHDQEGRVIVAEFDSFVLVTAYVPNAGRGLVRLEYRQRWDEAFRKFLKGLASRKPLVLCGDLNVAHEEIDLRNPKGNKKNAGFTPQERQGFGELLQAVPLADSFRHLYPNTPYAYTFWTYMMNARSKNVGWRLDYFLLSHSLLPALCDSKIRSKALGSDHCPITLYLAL
# Summary of the method: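 Human APE1 was preincubated with compound for 15 min at room temperature, then 50 nM (final) THF-abasic double-stranded DNA substrate bearing 5'-TAMRA and 3'-BHQ-2 was added. Incision-driven fluorescence rise (ex 525/em 598 nm) was read kinetically.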
# [3] = Counterscreen for APE1 Inhibitors: Fluorescent Dye Displacement Validation Assay (AID 1707);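 note: plate controls were ThO with dsDNA and no compound for no effect and ThO without dsDNA for full effect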
# Summary of the method: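 Assay buffer: Tris-HCl pH7.5 with 50mM NaCl, 2 mM MgCl2, 0.01% Tween-20. Dye 250 nM, duplex 50 nM final. Readout: decrease in ThO endpoint fluorescence, 480 nm excitation, 540 nm emission.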
# [4] = target: Endonuclease 4 (Escherichia coli (strain K12)) (UniProt P0A6C1); assay: Counterscreen for APE1 Inhibitors: qHTS Validation Assay for Inhibitors of Endonuclease IV (AID 1708); note: % is set by controls: 0 for no effect and ±100 for the full control effect
# Summary of the method: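 Enzymatic AP-site incision assay using a double-stranded THF substrate labelled with TAMRA and BHQ-2; released fluorescence signals activity. Enzyme 2 nM, substrate 50 nM, 15 min compound preincubation.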
# [5] = qHTS for differential inhibitors of proliferation of Plasmodium falciparum line 7G8 (AID 1815);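 note: potency is the fitted concentration of half-maximal effect; parasite growth measured after three days of incubation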
# [6] = qHTS for differential inhibitors of proliferation of Plasmodium falciparum line GB4 (AID 1816); details: Potency: Plasmodium falciparum GB4 proliferation inhibition;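 note: potency is the fitted concentration of half-maximal effect; parasite growth measured after 72 h incubation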
# [7] = qHTS for differential inhibitors of proliferation of Plasmodium falciparum line 3D7 (AID 1876); note: potency is the fitted concentration of half-maximal effect
# [8] = qHTS for differential inhibitors of proliferation of Plasmodium falciparum line Dd2 (AID 1882); details: Potency: Plasmodium falciparum Dd2 proliferation inhibition; note: potency is the fitted concentration of half-maximal effect; nearly all actives have a fitted effect of over 65% in size
# Summary of the method: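 SYBR Green I DNA fluorescence read-out, ex 485/em 535 nm. Signals were normalized to 0.29 uM artemisinin and DMSO wells, then corrected using vehicle-only plates flanking each stack. Parasite growth ran 72 h in erythrocytes before lysis.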
# [9] = qHTS for differential inhibitors of proliferation of Plasmodium falciparum line W2 (AID 1883); details: Potency: Plasmodium falciparum W2 proliferation inhibition;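 note: potency is the fitted concentration of half-maximal effect; parasites grown with compound for 72 h before lysis and staining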
# [10] = target: ATP-dependent DNA helicase Q1 (Homo sapiens) (UniProt P46063); assay: qHTS Validation Assay for Inhibitors of RecQ-Like Dna Helicase 1 (RECQ1) (AID 2353);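 note: plate controls were DMSO vehicle for no effect and enzyme-free control for full effect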
# Summary of the method: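 50 nM RECQ1T1 preincubated 15 min with compound in Tris pH 8.0 buffer with MgCl2, DTT, Tween-20 and 2.5 ug/ml poly(dI-dC); started with 200 nM TAMRA/BHQ-2 forked duplex and 2 mM ATP. Unwinding read as fluorescence (525/598 nm), two reads 2 h apart.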
# [11] = target: RecQ-like DNA helicase BLM (Homo sapiens) (UniProt P54132); assay: qHTS Validation Assay for Inhibitors of Bloom's syndrome helicase (BLM) (AID 2364);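 note: plate controls were DMSO vehicle for no effect and enzyme-free control for full effect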
# RecQ-like DNA helicase BLM (Homo sapiens), sequence (P54132 whole entry, looked up): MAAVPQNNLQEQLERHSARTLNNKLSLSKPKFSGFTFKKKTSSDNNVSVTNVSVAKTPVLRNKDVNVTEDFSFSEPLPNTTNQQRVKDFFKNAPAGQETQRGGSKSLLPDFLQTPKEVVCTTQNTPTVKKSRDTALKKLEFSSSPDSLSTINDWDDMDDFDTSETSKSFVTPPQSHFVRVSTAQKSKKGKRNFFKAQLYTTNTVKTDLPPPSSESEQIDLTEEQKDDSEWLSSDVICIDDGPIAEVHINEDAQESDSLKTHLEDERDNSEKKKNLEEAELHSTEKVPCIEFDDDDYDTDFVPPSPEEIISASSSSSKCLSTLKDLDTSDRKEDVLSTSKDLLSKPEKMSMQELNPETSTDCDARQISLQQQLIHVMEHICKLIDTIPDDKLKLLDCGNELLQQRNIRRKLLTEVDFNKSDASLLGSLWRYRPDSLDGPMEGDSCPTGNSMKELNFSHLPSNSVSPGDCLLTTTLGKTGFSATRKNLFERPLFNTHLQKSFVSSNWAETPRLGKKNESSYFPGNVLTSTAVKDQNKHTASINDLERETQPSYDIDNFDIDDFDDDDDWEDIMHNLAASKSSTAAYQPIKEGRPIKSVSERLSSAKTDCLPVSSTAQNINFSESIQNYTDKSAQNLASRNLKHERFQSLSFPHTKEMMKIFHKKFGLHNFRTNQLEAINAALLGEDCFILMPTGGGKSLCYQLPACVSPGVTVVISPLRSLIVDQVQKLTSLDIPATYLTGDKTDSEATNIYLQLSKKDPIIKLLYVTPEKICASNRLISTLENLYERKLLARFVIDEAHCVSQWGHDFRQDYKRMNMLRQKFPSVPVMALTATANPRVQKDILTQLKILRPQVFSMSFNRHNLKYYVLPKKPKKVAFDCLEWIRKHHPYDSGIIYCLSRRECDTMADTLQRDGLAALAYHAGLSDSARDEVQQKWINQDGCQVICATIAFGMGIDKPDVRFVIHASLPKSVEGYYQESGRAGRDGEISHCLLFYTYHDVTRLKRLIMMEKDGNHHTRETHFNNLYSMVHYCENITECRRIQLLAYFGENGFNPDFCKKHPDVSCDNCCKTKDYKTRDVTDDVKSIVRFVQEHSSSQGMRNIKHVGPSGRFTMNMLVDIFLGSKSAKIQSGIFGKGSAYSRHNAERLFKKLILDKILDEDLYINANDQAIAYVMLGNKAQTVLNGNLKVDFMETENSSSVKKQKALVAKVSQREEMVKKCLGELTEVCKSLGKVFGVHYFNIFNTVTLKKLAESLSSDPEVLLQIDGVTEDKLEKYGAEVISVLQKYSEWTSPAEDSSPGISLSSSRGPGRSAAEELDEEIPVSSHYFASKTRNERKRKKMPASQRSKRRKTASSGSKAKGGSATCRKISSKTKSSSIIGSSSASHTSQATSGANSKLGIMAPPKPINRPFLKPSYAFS
# Summary of the method: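 Forked 20-bp duplex substrate (200 nM, TAMRA/BHQ-2) plus 2 mM ATP added after 15 min compound preincubation with 50 nM enzyme, pH 8.0, poly(dI-dC) 2.5 ug/ml. Strand separation followed by fluorescence (525/598 nm) over 2 h, normalized to enzyme-free and DMSO controls.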
# [12] = Quantitative high throughput screen for delayed death inhibitors of the malarial parasite plastid, 96 hour incubation (AID 488745); note: % is set by controls: 0 for no effect and ±100 for the full control effect; nearly all actives have a fitted effect of over 70% in size
# Summary of the method: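 P. falciparum carrying an integrated firefly luciferase reporter, grown in erythrocytes (2% hematocrit, 0.1% parasitemia final) in RPMI 1640/0.5% Albumax, was exposed to compound for 96 h (two generations) at 37 C, 5% CO2. Luminescence decrease indicated growth inhibition.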
# [13] = target: Thyrotropin receptor (Homo sapiens) (UniProt P16473); assay: qHTS Assay for Antagonists of the Thyroid Stimulating Hormone Receptor (AID 488980); note: 0% is about no effect
# Thyrotropin receptor (Homo sapiens), sequence (P16473 whole entry, looked up): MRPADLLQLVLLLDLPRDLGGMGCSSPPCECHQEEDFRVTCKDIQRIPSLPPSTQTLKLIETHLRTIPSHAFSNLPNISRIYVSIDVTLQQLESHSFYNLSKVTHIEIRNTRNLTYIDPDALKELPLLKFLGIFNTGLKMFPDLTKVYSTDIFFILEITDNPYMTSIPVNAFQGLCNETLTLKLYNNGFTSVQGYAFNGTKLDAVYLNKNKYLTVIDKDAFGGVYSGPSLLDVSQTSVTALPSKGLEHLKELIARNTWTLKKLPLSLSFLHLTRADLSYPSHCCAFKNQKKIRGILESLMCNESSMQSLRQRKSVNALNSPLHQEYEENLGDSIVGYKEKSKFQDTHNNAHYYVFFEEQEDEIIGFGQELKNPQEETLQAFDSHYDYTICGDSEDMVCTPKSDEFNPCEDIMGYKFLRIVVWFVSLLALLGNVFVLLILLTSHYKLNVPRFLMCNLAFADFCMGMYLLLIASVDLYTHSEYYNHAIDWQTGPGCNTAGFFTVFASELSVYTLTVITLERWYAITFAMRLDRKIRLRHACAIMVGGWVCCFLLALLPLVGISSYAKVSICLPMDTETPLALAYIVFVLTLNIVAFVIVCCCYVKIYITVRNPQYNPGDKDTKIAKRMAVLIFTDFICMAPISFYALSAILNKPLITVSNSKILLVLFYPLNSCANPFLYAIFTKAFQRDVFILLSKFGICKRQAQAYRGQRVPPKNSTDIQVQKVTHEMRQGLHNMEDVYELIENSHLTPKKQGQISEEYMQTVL
# Summary of the method: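 HEK293 cells transfected with human TSHR, suspended in HEPES-buffered HBSS with 70 uM RO 20-1724, were treated with compounds plus TSH at EC80 (4 nM final). cAMP was measured by competitive HTRF (cryptate anti-cAMP antibody, cAMP-d2 acceptor).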
# [14] = target: Thyrotropin-releasing hormone receptor (Homo sapiens) (UniProt P34981); assay: qHTS for Small Molecule Agonists and Allosteric Enhancers of Human TRH Receptor: Validation Screen for Agonists (AID 493127;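 active = calcium activation more than 3 SD above the typical response in the agonist read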;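 note: intracellular calcium rise by fluo-8 fluorescence before TRH EC20 addition; 0% is about no effect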); details: TRH receptor agonist cell assay; at 2 µM; stronger effect = higher value
# Thyrotropin-releasing hormone receptor (Homo sapiens), sequence (P34981 whole entry, looked up): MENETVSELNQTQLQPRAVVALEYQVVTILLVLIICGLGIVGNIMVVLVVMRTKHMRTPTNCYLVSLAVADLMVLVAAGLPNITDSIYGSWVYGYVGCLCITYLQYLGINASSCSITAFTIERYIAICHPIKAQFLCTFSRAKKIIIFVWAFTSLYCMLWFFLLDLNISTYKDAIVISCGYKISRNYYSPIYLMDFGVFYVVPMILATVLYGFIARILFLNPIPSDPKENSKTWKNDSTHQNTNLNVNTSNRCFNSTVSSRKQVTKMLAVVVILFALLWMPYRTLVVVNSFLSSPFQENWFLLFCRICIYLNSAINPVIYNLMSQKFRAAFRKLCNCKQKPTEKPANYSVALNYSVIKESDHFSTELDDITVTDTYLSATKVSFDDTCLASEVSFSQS
# Summary of the method: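 TRHR-expressing cells were plated overnight in serum-containing medium, then loaded with fluo-8 calcium dye at room temperature for 30 min–1.5 h. After a 10 s baseline, compound was pin-transferred and calcium fluorescence (ex 480/em 530) read kinetically for agonist response.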
# [15] = target: Galactokinase (Homo sapiens) (UniProt P51570); assay: qHTS Validation Assay for Inhibitors of Human Galactokinase (GALK) (AID 493189); note: 0% is about no effect
# Summary of the method: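 GALK (5 nM) with 35 uM ATP and 100 uM galactose in HEPES pH8.0, MgCl2, NaCl, DTT, BSA; 1 h at room temperature. Residual ATP read by Kinase-Glo Plus luminescence after 10 min.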
# [16] = Validation screen for small molecules that induce DNA re-replication in SW480 colon adenocarcinoma cells (AID 504364); note: 0% is about no effect
# Summary of the method: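 SW480 cells seeded at 250 per well were exposed to compound or DMSO for 48 hr at 37 C, 5% CO2, then stained with Hoechst for 40 min. DNA content per nucleus was imaged (405 nm ex, 500-530 nm em).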
# [17] = target: Voltage-gated inwardly rectifying potassium channel KCNH2 (Homo sapiens) (UniProt Q12809); assay: qHTS Assay for Small Molecule Inhibitors of the Human hERG Channel Activity (AID 588834);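 note: potency is the fitted concentration of half-maximal effect; lower thallium flux fluorescence means stronger hERG block; nearly all actives have a fitted effect of over 50% in size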
# Voltage-gated inwardly rectifying potassium channel KCNH2 (Homo sapiens), sequence (Q12809 whole entry, looked up): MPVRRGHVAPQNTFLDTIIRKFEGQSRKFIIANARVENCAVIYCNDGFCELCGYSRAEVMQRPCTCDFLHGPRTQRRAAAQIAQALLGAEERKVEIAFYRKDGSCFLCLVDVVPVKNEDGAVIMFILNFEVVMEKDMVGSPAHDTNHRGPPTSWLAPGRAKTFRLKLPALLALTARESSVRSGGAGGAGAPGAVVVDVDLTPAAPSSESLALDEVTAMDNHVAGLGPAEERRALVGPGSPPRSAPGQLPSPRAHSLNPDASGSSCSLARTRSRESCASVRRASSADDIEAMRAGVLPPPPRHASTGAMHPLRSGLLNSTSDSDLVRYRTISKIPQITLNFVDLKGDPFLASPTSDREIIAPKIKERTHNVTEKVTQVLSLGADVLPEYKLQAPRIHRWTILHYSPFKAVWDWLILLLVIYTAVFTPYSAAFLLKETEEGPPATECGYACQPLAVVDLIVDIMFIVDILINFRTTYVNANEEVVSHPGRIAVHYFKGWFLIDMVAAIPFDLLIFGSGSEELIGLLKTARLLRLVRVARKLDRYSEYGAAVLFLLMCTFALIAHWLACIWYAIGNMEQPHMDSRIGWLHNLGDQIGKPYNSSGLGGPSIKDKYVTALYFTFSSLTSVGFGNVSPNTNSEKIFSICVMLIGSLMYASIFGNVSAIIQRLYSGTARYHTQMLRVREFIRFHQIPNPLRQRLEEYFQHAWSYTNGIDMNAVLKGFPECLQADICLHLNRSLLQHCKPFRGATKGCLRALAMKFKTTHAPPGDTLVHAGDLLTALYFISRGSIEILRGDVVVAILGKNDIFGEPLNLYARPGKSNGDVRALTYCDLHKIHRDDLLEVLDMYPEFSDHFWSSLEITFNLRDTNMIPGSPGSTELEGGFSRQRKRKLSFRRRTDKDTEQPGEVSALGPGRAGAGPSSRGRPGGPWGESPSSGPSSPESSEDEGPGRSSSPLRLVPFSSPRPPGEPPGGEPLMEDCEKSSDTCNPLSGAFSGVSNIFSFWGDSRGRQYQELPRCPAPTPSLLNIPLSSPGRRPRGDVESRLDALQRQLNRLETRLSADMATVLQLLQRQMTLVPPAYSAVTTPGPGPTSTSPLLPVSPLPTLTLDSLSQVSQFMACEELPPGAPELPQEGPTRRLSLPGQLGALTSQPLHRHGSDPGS
# Summary of the method: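 U2OS cells transduced with hERG via BacMam (MOI ~100), plated 2000/well, loaded with FluxOR thallium dye, compound ~10 min, then stimulation buffer; fluorescence decrease read kinetically; AC50 from Hill fits.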
# [18] = target: Cytochrome P450 2D6 (Homo sapiens) (UniProt P10635); assay: Cytochrome P450 family 2 subfamily D member 6 (CYP2D6) small molecule antagonists: luciferase biochemical (cell-free) qHTS assay (AID 1645840; active = well fitted curve in the direction sought with a large enough effect in the repeat runs; an effect the other way counts as inactive or inconclusive; note: potency is the fitted concentration of half-maximal effect; nearly all actives have a fitted effect of over 55% in size)
# Summary of the method: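 P450-Glo luminescent screen: recombinant CYP2D6 enzyme–proluciferin substrate mix preincubated with compound 10 min at room temperature, then NADPH regeneration added for 1 h at room temperature. Detection reagent added for 20 min; luciferin light read as relative luminescence units.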
# [19] = NCATS anti-infectives library activity on HEK293 viability as a counter-qHTS vs the C. elegans viability qHTS (AID 1745854); note: % is set by controls: 0 for no effect and ±100 for the full control effect
# Summary of the method: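 HEK293 cells, 1500 per well, exposed 24 hr at 37C in 5% CO2 to compounds in a 1:5 titration, up to 41.7 uM final. Viability read as CellTiter-Glo luminescence after 10 min at room temperature.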
# [20] = NCATS anti-infectives library activity on the primary C. elegans qHTS viability assay (AID 1745855; calls by dose curve)
# Summary of the method: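 Viability is taken from GFP fluorescence of PE254-GFP-FLuc C. elegans imaged by laser cytometry over 7 days. Ten L1 worms per well grow at 21 °C on TOP10 E. coli capsules with titrated compound; levamisole marks toxicity.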
# [21] = target: Tyrosine-protein kinase Yes (Homo sapiens) (UniProt P07947); assay: qHTS for small molecule inhibitors of Yes1 kinase: Primary Screen (AID 686947); note: potency is the fitted concentration of half-maximal effect; nearly all actives have a fitted effect of over 60% in size
# Summary of the method: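 ADP-Glo luminescence readout; final 4 nM Yes1, 0.1 mM ATP, 0.3 mg/mL poly(E4Y), Tris pH 7.5, MgCl2, DTT, Brij-35. 20 min compound preincubation, 60 min reaction at RT. Normalized to DMSO wells with and without enzyme.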
# [22] = qHTS for small molecule inhibitors of Yes1 kinase: Counter Assay (AID 686950);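 note: no kinase present so only ADP-Glo detection of a fixed ADP amount is tested; luminescence from ADP-Glo reporting ADP in a fixed ATP and ADP mixture; 0% = DMSO wells with ATP plus ADP and -100% = ATP-only wells without ADP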
# Summary of the method: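 Luminescence read-out from ADP-Glo quantifies a fixed ADP amount (0.02 mM ADP with 0.08 mM ATP) after 60 min at room temperature; signal is normalized between DMSO wells with ATP/ADP and with 0.1 mM ATP alone.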
# [23] = target: Calcium and integrin-binding protein 1 (Homo sapiens) (UniProt Q99828); assay: Primary qHTS for Identification of Calcium Integrin Binding Protein 1 (CIB1) Competitor (AID 1508620);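 note: GST tagged CIB1 binding a fluorescein labelled alphaIIb integrin peptide tracer; top concentration of the series differs between compounds; % is set by controls: 0 for no effect and ±100 for the full control effect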
# Summary of the method: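 CIB1-GST (1 uM final) and compound incubated 15 min at room temperature before adding FITC-alphaIIb peptide tracer (100 nM final). Competition for binding read by fluorescence polarization (ex 480, em 540) after another 15 min at room temperature.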
# [24] = Primary qHTS for small molecule stabilizers of the endoplasmic reticulum resident proteome: Secreted ER Calcium Modulated Protein (SERCaMP) assay (AID 1508630); note: % is set by controls: 0 for no effect and ±100 for the full control effect
# Summary of the method: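 GLuc-SERCaMP-expressing SH-SY5Y cells, pretreated 16 h with compound, are challenged with thapsigargin to empty ER calcium stores; after 4 h, coelenterazine is added directly to the medium and luminescence is imaged.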
# [25] = target: Catechol O-methyltransferase (Homo sapiens) (UniProt P21964); assay: Confirmatory Screen for Target Class Profiling of Small Molecule Inhibitors of Methyltransferases (AID 1745852; calls by dose curve; note: potency is the fitted concentration of half-maximal effect); details: MTase-Glo luminescence, SAH detection, recombinant enzyme; measured here: COMT max response; stronger effect = lower value
# Catechol O-methyltransferase (Homo sapiens), sequence (P21964 whole entry, looked up): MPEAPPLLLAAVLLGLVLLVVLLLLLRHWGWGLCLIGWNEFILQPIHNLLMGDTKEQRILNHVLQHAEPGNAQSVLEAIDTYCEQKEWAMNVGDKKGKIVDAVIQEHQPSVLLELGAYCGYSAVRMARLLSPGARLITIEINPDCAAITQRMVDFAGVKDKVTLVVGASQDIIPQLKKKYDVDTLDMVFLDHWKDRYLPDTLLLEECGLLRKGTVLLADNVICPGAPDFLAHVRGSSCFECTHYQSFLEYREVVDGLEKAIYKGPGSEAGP
# [26] = target: Guanidinoacetate N-methyltransferase (Homo sapiens) (UniProt Q14353); assay: as above; details: activity change, negative = inhibition: at 57.3 µM (top of the series) unless noted
# [27] = target: Nicotinamide N-methyltransferase (Homo sapiens) (UniProt P40261); assay: as above; details: MTase-Glo luminescence, SAH detection, recombinant enzyme; measured here: NNMT max response; stronger effect = lower value
# Nicotinamide N-methyltransferase (Homo sapiens), sequence (P40261 whole entry, looked up): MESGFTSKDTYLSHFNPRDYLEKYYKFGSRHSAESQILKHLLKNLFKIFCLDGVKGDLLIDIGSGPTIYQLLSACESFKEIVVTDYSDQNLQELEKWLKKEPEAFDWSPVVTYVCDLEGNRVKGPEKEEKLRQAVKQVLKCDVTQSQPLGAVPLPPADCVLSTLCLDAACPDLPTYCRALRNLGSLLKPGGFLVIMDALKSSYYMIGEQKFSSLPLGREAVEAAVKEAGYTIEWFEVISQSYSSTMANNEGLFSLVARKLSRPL
# [28] = target: Phenylethanolamine N-methyltransferase (Homo sapiens) (UniProt P11086); assay: as above; details: MTase-Glo luminescence, SAH detection, recombinant enzyme; measured here: PNMT max response; stronger effect = lower value
# Phenylethanolamine N-methyltransferase (Homo sapiens), sequence (P11086 whole entry, looked up): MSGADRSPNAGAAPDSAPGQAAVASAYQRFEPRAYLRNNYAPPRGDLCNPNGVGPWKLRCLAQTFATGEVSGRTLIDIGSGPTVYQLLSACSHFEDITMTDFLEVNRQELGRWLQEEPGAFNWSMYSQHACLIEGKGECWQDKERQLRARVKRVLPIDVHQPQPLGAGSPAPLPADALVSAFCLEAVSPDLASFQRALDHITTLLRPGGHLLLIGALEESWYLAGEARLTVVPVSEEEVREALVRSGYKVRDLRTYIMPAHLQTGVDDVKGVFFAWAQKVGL
smiles,measurement,setting,value
O=S(=O)(NCCNC/C=C/c1ccc(Br)cc1)c1cccc2cnccc12,"activity change, negative = inhibition",[1]; at 57.5 µM (top of the series),-23.6% (inactive)
same,max response,[1]; measured here: cell count channel max response,-29.8%
same,max response,[1]; measured here: lipid channel max response,-49.7%
same,Potency,[2],inactive
same,Potency,[3],inactive
same,Potency,[4],inactive
same,Potency,[5],8.91 µM (active)
same,Potency,[6],12.6 µM (active)
same,Potency,[7],11.2 µM (active)
same,Potency,[8],8.91 µM (active)
same,Potency,[9],5.01 µM (active)
same,Potency,[10],inactive
same,Potency,[11],inactive
same,Potency,[12],inactive
same,outcome,[13],inactive
same,activation,[14],5.62% (inactive)
same,outcome,[15],inactive
same,outcome,[16],inactive
same,Potency,[17],2.82 µM (active)
same,Potency,[18],4.77 µM (active)
same,outcome,[19],inactive
same,Potency,[20],inactive
COc1ccc(-c2oc3ncnc(N)c3c2-c2ccc(NC(=O)Nc3cc(C(F)(F)F)ccc3F)cc2)cc1,Potency,[21],1.04 µM (active)
same,outcome,[22],inactive
CCCCCCCCCCCCCCCCOCCCOP(=O)(O)COC(CO)Cn1ccc(N)nc1=O (stereo unspecified),outcome,[23],inactive
c1ccc(-c2[nH]ncc2-c2ccnc3ccccc23)nc1,Potency,[24],inactive
O=c1cc(N2CCNCC2)oc2c(-c3ccccc3)cccc12,Potency,[24],inactive
c1nc(NCC2CCOC2)c2cc(-c3ccc4c(c3)OCO4)ccc2n1 (stereo unspecified),activity,[25],-39.2%
same,Potency,[26],42.9 µM (active)
same,activity,[27],-29.1%
same,activity,[28],-63.5%
